High-throughput results from PubChem.
Sampled rows, rich in hits. Any-hit rate of the full collection: about 7.8%.
LASV entry inh: Lassa virus entry inhibition | Lassa virus pseudotype entry inhibition, cell reporter | Potency, µM (series often up to 37.9 µM), for inactives: at the highest dose activity change, negative = inhibition, most hits filed as inhibitors | 1.2% of 300,000 active; calls by dose curve; tested in HEK293 cells; further: potency means the concentration at half of the fitted maximal effect; nearly all actives have a fitted effect of over 50% in size
VACV mCherry inh: vaccinia inhibition (mCherry reporter); 0.63% of 310,000 active; AID 720579; Potency, µM (titrated, usually from 36.5 µM), without a hit: at the highest dose activity change, negative = inhibition, most hits filed as inhibitors; Vaccinia virus mCherry reporter infection, fluorescence; calls by dose curve; tested in A549 cells; further: potency means the concentration at half of the fitted maximal effect; nearly all actives have a fitted effect of over 35% in size
HCMV antiviral: human cytomegalovirus inhibition; 4.5% of 410,000 active; AID 1259415; activity change, negative = inhibition, % at 57.5 µM; HFF cells, HCMV-luciferase reporter, 72 h; hits give low values; in the data active means activity change below about -60%; inconclusive means no clear call, values can overlap the other calls; inactive means above about -39%
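Two compound doses tested in HFFs infected with HCMV-luciferase, MOI 1 PFU/cell, 72 h at 37C. Lysate luminescence read with OneGlo; data normalized against buffer-only and 10uM Salinomycin inhibitor controls.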
Marburg entry inh: Marburg virus entry inhibition. Marburg virus pseudotyped entry inhibition, cell reporter. 1.8% of 300,000 active. AID 540276. Potency, µM (highest dose often 37.8 µM), for the others: at the top dose activity change, negative = inhibition, usual class: inhibitors; calls by dose curve; tested in HEK293 cells; further: potency means the concentration at half of the fitted maximal effect
VACV Venus inh: vaccinia inhibition (Venus reporter); Vaccinia virus Venus reporter expression, fluorescence; Potency, µM (highest dose often 36.5 µM), for inactives: at the highest dose activity change, negative = inhibition, usual class: inhibitors; 0.46% of 330,000 active; calls by dose curve; tested in A549 cells; further: potency means the concentration at half of the fitted maximal effect; nearly all actives have a fitted effect of over 30% in size
HCV inh: blocks hepatitis C virus | Huh7.5.1 HCVcc-Cre infection, luciferase reporter, 44 h | 3.4% of 340,000 active | AID 651820 | Potency, µM (doses to about 41.8 µM), without a hit: at the top dose activity change, negative = inhibition, most hits filed as inhibitors; active means well fitted inhibition curve with a large enough effect; inconclusive means small, poorly fitted or top-dose-only effect, or another doubt; inactive means no such curve, though single readings can be large or run the other way; further: potency means the concentration at half of the fitted maximal effect
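Antiviral activity was scored by luciferase reporter output from cells infected with HCVcc-Cre (~0.5 moi) in presence of compound, 44 h infection period, cells seeded 1,000/well 4 h prior.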
An asterisk follows results filed as active; i = inactive; ? = inconclusive; / = no result shown; + = active, no number; ! = a repeat was not active; [ ] = remark or other dose. On the % scale 0 is the no-effect control and ±100 the full control effect.

SMILES	LASV entry inh	VACV mCherry inh	HCMV antiviral	Marburg entry inh	VACV Venus inh	HCV inh
C/C=C/c1ccc(OCC(=O)Nc2cc(S(=O)(=O)N3CCOCC3)ccc2N2CCCC2)c(OC)c1	?	-19%	?	?	-28%	10µM*
CC(=O)c1cn(CC(=O)Nc2ccccc2Cl)c2ccccc12	/	/	-38	/	/	11µM*
CCOc1ccc(NC(=O)CSc2nc3ccsc3c(=O)n2CCCCCC(=O)O)cc1	-24%[46.1 µM]	-8%	+!	/	-5%	/
CCC(C)NC(=O)c1nc2c(nnn2Cc2ccccc2Cl)c(=O)[nH]1 (stereo unspecified)	2%	-14%	?	0%[46.1 µM]	-1%	-16%
O=C(NN1CCOCC1)c1cc(-c2ccc(Br)cc2)nc2ccccc12	0%	-6%	-60*	12%	-1%	11%
CCCOc1ccc(C(=O)C(CN2CCCC2)c2ccccc2)cc1 (stereo unspecified)	?	?	-82*	?	10µM*	?
CC(=O)c1cccc(N/C=C\C(=O)c2ccc(C)cc2)c1	7.9µM*	-12%	103	?	-17%	-19%
COc1ccc(CCNC(c2ccc(F)cc2)c2nnc(-c3ccccc3Cl)o2)cc1OC (stereo unspecified)	-28%[46.1 µM]	-13%	-9	13µM*	-12%	/
COC(=O)c1ccc2c(=O)n(Cc3ccco3)c(SCC(=O)Nc3ccc(C)c(Cl)c3)nc2c1	?	/	-63*	?	/	10%
O=c1cc(-c2ccccc2)oc2ccccc12	/	-3%	20	/	-4%	?
Cc1ccc2cc(CN(Cc3ccc(F)cc3)Cc3nnnn3C3CCCC3)c(=O)[nH]c2c1	-21%	?	25	15µM*!	-22%	14%
N[C@H](Cn1ccc(=O)[nH]c1=O)C(=O)O	/	/	/	3%	/	/
Clc1ccc(-c2csc(=Nc3ccccc3)n2Cc2ccc3c(c2)OCO3)cc1	23%[46.1 µM]	1%	16	?	-8%	/
CC(C)c1ccc(/C=N/NC(=O)c2nnn(-c3nonc3N)c2CSC2=NCCS2)cc1	?	?	-21	-45%	?	11µM*
ICC[n+]1csc2ccccc21	/	11%	/	/	15%	/
O=C1NC(=S)NC(=O)C1=Cc1ccc(Br)s1	/	/	-100*	/	/	?
CCN1C(=O)NC(c2ccco2)C(C(C)=O)=C1C (stereo unspecified)	/	/	/	26%[14.2 µM]	/	/
CCN(CC)CCC(O)(c1ccccc1)C1CCCCC1 (stereo unspecified)	/	/	32	/	/	-10%
C/C(CC(=O)Nc1ccc(Cl)c(C(F)(F)F)c1)=N\NC(=O)c1ccccc1O	?	10µM*	-80*	18µM*	?	-2%
CCOC(=O)c1ccc(N2C(=O)c3[nH]nc(-c4ccccc4)c3C2c2cccs2)cc1 (stereo unspecified)	?	-18%[7.34 µM]	-98*	?	-15%[7.34 µM]	/
CCOC(=O)[C@@H]1[C@H]2COc3cc(OC)ccc3[C@@H]2N2C(=O)N(c3ccc(C(F)(F)F)cc3)C(=O)[C@@]12C	/	-3%	-34	/	-10%	-13%
CC(C)(C)OC(=O)N1CCC(c2c(C(=O)Nc3ccc4c(c3)OCCO4)cnn2-c2ccc(F)cc2)CC1	?	-28%	-6	/	-18%	/
O=C1Nc2ccccc2/C1=C/C(=O)c1cccs1	-15%	-5%	-95*	?	-17%	?
CCOc1ccc2c(c1)C(c1cccs1)=NNC(c1cccnc1)=N2	-13%	0%	-71*	-16%[46.1 µM]	-6%	8%
O=[N+]([O-])c1ccc(-c2csc(NN=C3CCCC3)n2)cc1	14%[46.1 µM]	-19%	?	?	-5%	8.9µM*
COc1nonc1NC(=O)CSc1nc2ccccc2[nH]1	28%	-16%	-64*	13%	-14%	12%
O=C1C=CN(S(=O)(=O)c2ccc(F)cc2)C(c2cccs2)C1 (stereo unspecified)	/	/	-3	/	/	/
COc1ccc(-c2nc3c(c(=O)[nH]c(=O)n3Cc3ccccc3)n2C)cc1	-18%	/	-7	10%	-6%	-1%
COc1ccc(Cc2nc3ccc(C(=O)N4CCCC4)cc3o2)cc1OC	?	-8%	0	?	-13%	?
CCOC(=O)[C@@H]1[C@H]2COc3cc(OC)ccc3[C@H]2N2C(=O)N(c3ccc(C)cc3)C(=O)[C@@]12C	/	0%	-75*	/	-22%	5%
